PubChem BioAssay
Active and inactive are the calls of the source.

Assays:
[1] = anti-His antibody binders, primary screen, artefact control for SMM control protein annotation, biochemical, small-molecule microarray, 635 nm fluorescence (AID 1128); details: anti-His Alexa647 antibody binding, higher = more signal;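 note: score merges feature fluorescence with signal-to-noise for each printed compound spot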
[2] = tested on: Human papillomavirus type 1a E7 protein (residues 1-88); assay: HPV1a E7 small-molecule binders, primary screen, biochemical, small-molecule microarray, residues 1-88, 635 nm (AID 1129); details: small-molecule microarray binding, fluorescence 635 nm; higher = more signal
[3] = molecular target: Focal adhesion kinase 1 (Homo sapiens) (UniProt Q05397); assay: small-molecule microarray binders of FAK, primary screen, biochemical, 635/667 nm fluorescence, BSA, DTT (AID 1130); details: PTK2 binding, 635 nm fluorescence, higher = more signal;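 note: composite of spot emission at 667 nm and signal to noise over triplicate slides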
[4] = tested on: Fibrinogen (Alexa647-labelled); assay: fibrinogen binders on compound microarrays, profiling panel, artefact control for SMM control-protein annotation, biochemical, small-molecule microarray, 635/667 nm fluorescence (AID 1131); details: fibrinogen-A647 binding fluorescence, higher = more signal;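 note: z-score merges 667 nm fluorescence with per-spot signal-to-noise over triplicate slides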
[5] = molecular target: Follistatin (Homo sapiens) (UniProt P19883); assay: follistatin binders on small-molecule microarrays, primary screen, biochemical, small-molecule microarray, 635/667 nm fluorescence (AID 1132); details: FST binding, 635 nm fluorescence, higher = more signal
[6] = molecular target: Fibroblast growth factor 2 (Homo sapiens) (UniProt P09038); assay: FGF2 binders on small-molecule microarrays, primary screen, biochemical, small-molecule microarray, 635/667 nm fluorescence (AID 1133); details: small-molecule microarray binding, FGF2, fluorescence 635/667; higher = more signal
[7] = mitochondrial membrane potential change in A549 cells, profiling panel, cell-based, JC-1 fluorescence, basal, 24 h, 100 nL (AID 1138); details: higher = more signal;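 note: A549 lung adenocarcinoma cells under basal conditions with no added stimulus; test concentration not given here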
[8] = tested on: Lefty1; assay: Lefty1 binders on small-molecule microarrays, primary screen, biochemical, small-molecule microarray, 635/667 nm fluorescence (AID 1139); details: small-molecule microarray binding, fluorescence 635/667; higher = more signal
[9] = tested on: wheat germ agglutinin (Triticum aestivum), Alexa647-labelled; assay: wheat germ agglutinin binders on compound microarrays, profiling panel, artefact control for SMM control-protein annotation, biochemical, small-molecule microarray, 635/667 nm fluorescence (AID 1140); details: WGA-A647 binding, 635 nm fluorescence, higher = more signal;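 note: score merges 667 nm feature emission with signal to noise over triplicate slides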
[10] = molecular target: Luciferin 4-monooxygenase (Photinus pyralis) (UniProt P08659); assay: firefly luciferase enzyme inhibitors, primary screen, biochemical, luminescence, purified enzyme, 2006 set (AID 1141); details: SteadyGlo luminescence, 30 min, higher = more signal, called active from +8 up or from −8 down;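 note: cell-free assay with purified firefly luciferase at 100 ng per well in PBS; test concentration not given here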
Luciferin 4-monooxygenase (Photinus pyralis), sequence (P08659 whole entry, looked up): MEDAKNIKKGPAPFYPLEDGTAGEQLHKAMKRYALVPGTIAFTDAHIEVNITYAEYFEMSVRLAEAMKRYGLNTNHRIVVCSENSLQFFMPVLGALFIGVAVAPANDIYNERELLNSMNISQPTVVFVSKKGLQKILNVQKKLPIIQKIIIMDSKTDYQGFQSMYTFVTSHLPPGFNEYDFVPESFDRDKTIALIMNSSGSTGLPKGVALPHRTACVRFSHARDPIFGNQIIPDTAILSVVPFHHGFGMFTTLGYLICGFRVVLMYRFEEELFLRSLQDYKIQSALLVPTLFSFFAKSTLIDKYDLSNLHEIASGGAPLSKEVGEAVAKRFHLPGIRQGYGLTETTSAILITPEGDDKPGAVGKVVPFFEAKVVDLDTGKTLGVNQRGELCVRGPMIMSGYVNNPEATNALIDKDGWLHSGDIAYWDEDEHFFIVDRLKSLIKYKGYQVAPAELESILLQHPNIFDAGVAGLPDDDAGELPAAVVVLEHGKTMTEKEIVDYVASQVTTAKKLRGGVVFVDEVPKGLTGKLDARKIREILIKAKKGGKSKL

Focal adhesion kinase 1 (Homo sapiens), sequence (Q05397 whole entry, looked up): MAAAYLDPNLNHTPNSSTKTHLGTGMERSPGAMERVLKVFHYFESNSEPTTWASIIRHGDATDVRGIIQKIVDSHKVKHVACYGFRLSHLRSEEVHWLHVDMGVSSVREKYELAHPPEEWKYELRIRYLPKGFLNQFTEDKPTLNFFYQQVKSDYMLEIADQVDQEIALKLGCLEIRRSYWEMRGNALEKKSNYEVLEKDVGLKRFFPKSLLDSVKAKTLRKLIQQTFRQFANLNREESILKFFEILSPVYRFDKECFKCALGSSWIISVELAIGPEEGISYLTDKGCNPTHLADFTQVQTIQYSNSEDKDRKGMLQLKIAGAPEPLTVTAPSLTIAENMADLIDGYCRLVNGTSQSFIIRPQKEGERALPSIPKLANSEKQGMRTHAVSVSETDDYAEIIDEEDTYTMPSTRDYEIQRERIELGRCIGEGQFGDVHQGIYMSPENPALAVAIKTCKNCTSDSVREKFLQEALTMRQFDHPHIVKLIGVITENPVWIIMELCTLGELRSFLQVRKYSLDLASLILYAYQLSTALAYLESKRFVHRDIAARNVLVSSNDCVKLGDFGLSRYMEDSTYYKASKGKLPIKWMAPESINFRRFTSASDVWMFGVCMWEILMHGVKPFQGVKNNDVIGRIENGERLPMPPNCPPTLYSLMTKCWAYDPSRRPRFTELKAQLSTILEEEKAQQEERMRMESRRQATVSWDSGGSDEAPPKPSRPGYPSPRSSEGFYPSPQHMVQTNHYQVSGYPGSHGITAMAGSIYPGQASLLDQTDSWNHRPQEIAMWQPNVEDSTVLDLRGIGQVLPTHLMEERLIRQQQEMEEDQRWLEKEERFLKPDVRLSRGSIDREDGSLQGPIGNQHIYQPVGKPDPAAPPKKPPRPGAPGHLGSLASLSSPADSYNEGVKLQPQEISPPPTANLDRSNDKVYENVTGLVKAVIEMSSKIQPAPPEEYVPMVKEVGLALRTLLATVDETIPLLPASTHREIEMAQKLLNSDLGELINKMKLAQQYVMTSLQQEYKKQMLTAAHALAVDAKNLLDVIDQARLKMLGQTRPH
Follistatin (Homo sapiens), sequence (P19883 whole entry, looked up): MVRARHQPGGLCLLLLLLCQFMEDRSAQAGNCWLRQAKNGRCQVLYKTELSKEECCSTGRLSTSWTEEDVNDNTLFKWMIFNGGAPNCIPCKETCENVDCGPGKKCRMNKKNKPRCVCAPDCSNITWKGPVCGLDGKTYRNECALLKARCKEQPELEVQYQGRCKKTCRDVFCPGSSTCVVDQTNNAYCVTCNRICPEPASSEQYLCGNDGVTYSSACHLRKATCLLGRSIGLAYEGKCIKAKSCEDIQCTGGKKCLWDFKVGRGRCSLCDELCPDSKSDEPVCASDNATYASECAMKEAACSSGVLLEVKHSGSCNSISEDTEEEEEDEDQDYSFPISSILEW
Fibroblast growth factor 2 (Homo sapiens), sequence (P09038 whole entry, looked up): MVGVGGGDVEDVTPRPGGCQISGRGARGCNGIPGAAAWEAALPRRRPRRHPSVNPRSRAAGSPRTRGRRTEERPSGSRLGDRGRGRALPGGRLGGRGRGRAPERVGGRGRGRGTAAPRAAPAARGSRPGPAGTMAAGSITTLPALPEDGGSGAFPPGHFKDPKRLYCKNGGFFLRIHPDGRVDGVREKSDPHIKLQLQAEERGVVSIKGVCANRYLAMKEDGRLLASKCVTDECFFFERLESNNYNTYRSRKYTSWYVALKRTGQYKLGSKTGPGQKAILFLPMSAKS

Structure (SMILES) | composite z-score [1] | composite z-score [2] | composite z-score [3] | composite z-score [4] | composite z-score [5] | composite z-score [6] | z-score [7] | composite z-score [8] | composite z-score [9] | z-score [10]
CCOC(=O)C1=C[C@@H](C(C)(C)C)N(S(=O)(=O)c2ccc(C)cc2)[C@H]1c1ccc(Cl)c(Cl)c1 | 0.978 | 1.21 | 0.606 | 0.968 | 0.654 | 0.202 | 3.07 | 0.495 | 0.945 | 1.34 (inactive)
Cc1ccc(F)cc1S(=O)(=O)N[C@@H]1CCN(Cc2ccc(C(F)(F)F)cc2)C1 | -0.175 | -0.704 | -0.0343 | -0.292 | 0.277 | -0.456 | 0.197 | 0.22 | -0.655 | -0.0404 (inactive)
COc1cc(CO)cc(I)c1O[C@H]1C=C(C(=O)NCCO)C[C@@H](N(CCc2cccc(F)c2)C(=O)CCC2CCCC2)[C@@H]1O | 2.62 | 1.19 | 0.218 | 0.819 | 1.46 | 1.76 | -0.172 | 1.49 | 0.524 | 1.38 (inactive)
Cc1ccc(C(C)CC(O)C2C=CC3C(=O)NC(=O)C3N2Nc2ccccn2)o1 (stereo not given) | 1.17 | -0.722 | -0.121 | -0.633 | 0.709 | 0.243 | 0.839 | 0.643 | -0.0217 | -2.19 (inactive)
C=CCC(OC(C)=O)[C@@H]1[C@@H](N(Cc2ccc(-c3ccccc3)cc2)C(=O)c2ccc(C)cc2)c2cc(OCCCO)ccc2N1C(=O)Cc1ccc(OC)cc1 (stereo not given in full) | -0.109 | -0.33 | -0.026 | 0.386 | 0.534 | -0.177 | 1.85 | 0.0835 | 0.115 | -1.58 (inactive)
COC(=O)[C@@]1(Cc2ccc(OC)cc2)[C@H]2c3cc(C(=O)N(C)C)n(Cc4ccc(OC)c(OC)c4)c3C[C@H]2CN1C(=O)c1ccccc1 | 1.26 | 1.25 | 0.96 | 0.844 | 0.745 | -0.3 | 0.327 | -0.257 | 0.951 | 1.72 (inactive)
C=C(/C(=C/C[C@@H](OC(=O)c1ccncc1)c1ccc(CO)o1)c1cc(C(=O)OC)ccc1OC)C(C)C | 1.02 | 1.23 | 0.317 | 0.415 | 1.09 | 1.3 | 0.375 | 1.24 | 0.553 | -4.24 (inactive)
C=CCC(OC(C)=O)[C@@H]1[C@@H](N(Cc2ccc(-c3cccc(C(F)(F)F)c3)o2)C(=O)c2ccc(C)cc2)c2cc(OCCCO)ccc2N1C(=O)c1ccc2ccccc2n1 (stereo not given in full) | -0.614 | -0.369 | -0.223 | 0.33 | 0.839 | 0.131 | 0.61 | 0.727 | 0.717 | -1.25 (inactive)
C=C(C(=O)CC[C@@H](OC(=O)c1cccnc1)c1ccc(OCCO)cc1)C(C)C | 0.222 | 0.314 | -0.17 | -0.0579 | 1.43 | 1.16 | -0.358 | 1.21 | 0.752 | -3.48 (inactive)
C=CCC(OC(C)=O)[C@@H]1[C@@H](N(Cc2ccc(-c3cccc(C(F)(F)F)c3)o2)C(=O)Cc2ccc(OC)cc2)c2cc(OCCCO)ccc2N1C(=O)Cc1ccc(OC)cc1 (stereo not given in full) | -0.381 | -1.04 | -0.127 | -1.31 | 0.544 | 0.283 | 0.212 | -0.0334 | 0.0267 | 0.781 (inactive)
CN(C)CCCCCCNC(=O)[C@@H]1C[C@@H]2C(=O)NCC(=O)N2[C@@H]1c1cccc(OCCO)c1 | 2.96 | 1.28 | 0.446 | 0.232 | 1.34 | 0.826 | 0.295 | 1.36 | -0.0165 | -0.791 (inactive)
CC(C)[Si]1(C(C)C)O[C@@H](c2ccccc2)c2cc(-c3ccc(-c4ccc(Cl)c(Cl)c4)o3)nc(CCc3ccccc3)c21 | -0.203 | -0.339 | -0.389 | -1.27 | -2.16 | -0.614 | -0.107 | -1.08 | -1.58 | -0.7 (inactive)
COc1ccc([Si](C)(C)[C@@H]2[C@@H](CC(=O)N3Cc4ccccc4C[C@H]3CO)O[C@]3(C(=O)N(Cc4cccc(N5C(=O)COc6ccccc65)c4)c4ccccc43)[C@H]2C)cc1 | 1.16 | 1 | 0.261 | 0.269 | 1.26 | 1.76 | -0.0295 | 1.25 | 0.0948 | -0.438 (inactive)
Cc1ccc(S[C@]2(C(=O)NCC(F)(F)F)CC(=O)N(C3Cc4ccccc4C3)[C@@H]2c2ccc(CO)cc2I)cc1 | -1.2 | -0.38 | -0.493 | -0.161 | -1.14 | -1.01 | 0.496 | -1.36 | 0.0728 | -0.727 (inactive)
CO[C@H]1O[C@H](CO)[C@@H](OC(=O)Nc2cccc(F)c2)[C@H](OC(=O)Nc2ccccc2-c2ccccc2)[C@@H]1OC(=O)Nc1ccccc1-c1ccccc1 | 1.61 | 1.25 | 0.797 | 1 | 1.09 | 0.205 | -1.16 | 0.102 | 1.11 | 0.923 (inactive)
C=CCNC(=O)[C@H]1[C@@H]2C(=O)O[C@@H](c3ccccc3)[C@@H](c3ccccc3)N2[C@@H](c2ccc(O)cc2)[C@]12C(=O)Nc1ccc(C#Cc3ccc(OC)cc3)cc12 | 0.194 | 1.22 | 0.403 | 0.789 | 1.16 | 1.13 | -0.769 | 0.597 | 0.278 | 0.153 (inactive)
C[N+](C)(C)CCCC[C@@H]1NC(=O)[C@@H]2C[C@H](C(=O)NCCCCCCNC(=O)CS)[C@H](c3cccc(OCCO)c3)N2C1=O | 1.89 | -0.208 | -0.379 | 0.552 | 1.27 | 1.2 | 0.332 | 1.29 | 0.585 | -1.45 (inactive)

Structure (SMILES) | composite z-score [1] | composite z-score [2] | composite z-score [3] | composite z-score [4] | composite z-score [5] | composite z-score [6] | z-score [7] | composite z-score [8] | composite z-score [9] | z-score [10]
C=CC[C@@]1(C(N)=O)N=C(c2ccc(OCCCO)cc2)O[C@@H]1c1ccccc1N=[N+]=[N-] | 1.91 | 1.24 | 0.231 | 0.183 | 1.34 | 1.14 | 0.755 | 1.04 | 1.13 | -5.82 (inactive)
CCN(CC)c1ccc(N2CC=CC34O[C@@H]5C=CCCOC(=O)C5[C@H]3C(=O)N(CCCO)[C@@H]4C2=O)cc1 (stereo not given in full) | -1.26 | -1.14 | 0.585 | -1.33 | -0.0464 | -0.175 | 0.185 | 0.108 | -1.19 | -0.546 (inactive)
C#C[C@H](O[Si](C#CCCCCCC)(C(C)C)C(C)C)c1ccccc1 | 0.272 | 0.203 | -0.308 | -0.152 | 0.481 | -0.471 | -0.562 | 0.605 | -0.174 | 1.25 (inactive)
O=C1OCCC=C[C@H]2OC34C=CCN(CCN5CCOCC5)C(=O)[C@H]3N(CCO)C(=O)[C@@H]4C12 (stereo not given in full) | 1.07 | -0.793 | -0.379 | 0.236 | 1.11 | 0.785 | -0.849 | 0.648 | 0.418 | -0.0527 (inactive)
COCCOC(=O)N1C(=O)[C@@]2(c3cc(C#CCC(C(=O)OC)C(=O)OC)ccc31)[C@H](c1ccc(OCCO)cc1)N1[C@H](c3ccccc3)[C@H](c3ccccc3)OC(=O)[C@H]1[C@@H]2C(=O)NC[C@H](O)c1ccccc1 | 1.18 | 1.22 | 0.418 | 0.952 | 1.29 | 1.7 | -0.95 | 1.15 | 0.422 | -0.056 (inactive)
CCCC[C@@H]1C[C@H]1[C@@H](NC(=O)c1ccco1)c1ccccc1 | -0.172 | -1 | -0.107 | -1.82 | -1.64 | -2.17 | 0.542 | -1.06 | -0.0439 | 0.771 (inactive)
C[n+]1ccc2ccc(O)cc2c1 | 1.81 | -0.495 | 0.132 | -0.399 | 1.37 | 1.68 | -0.924 | 1.54 | -0.37 | 0.591 (inactive)
C=C(CCCC)/C(=C/C[C@H](OC(C)=O)c1ccc(CO)o1)c1cc(C(=O)OC)ccc1OC | 0.683 | 0.596 | 0.0945 | 0.579 | 1.29 | 0.708 | -0.925 | 1.42 | 0.789 | -1.45 (inactive)
COCCOC(=O)N1C(=O)[C@@]2(c3cc(C#CC4=CCCCC4)ccc31)[C@H](c1ccc(OCCO)cc1)N1[C@H](c3ccccc3)[C@H](c3ccccc3)OC(=O)[C@H]1[C@@H]2C(=O)Nc1nc2ccccc2s1 | 0.317 | 1.18 | 0.358 | 0.929 | 1.19 | 0.571 | -2.19 | 0.982 | 0.53 | -2.79 (inactive)
C=C(CCCC)C(=O)CC[C@H](OC(=O)c1ccccc1-c1ccccc1C(=O)O)c1ccc(CO)o1 | 1.22 | 1.22 | -0.116 | 0.954 | 1.1 | 0.905 | -0.541 | 1.57 | 1.14 | -1.96 (inactive)
COCCCNC(=O)[C@@]1(C)c2ccccc2C(=O)N(Cc2ccccc2)[C@H]1c1ccc(CO)cc1 | 0.909 | 0.0047 | 0.101 | -0.678 | 0.0033 | -0.992 | -0.939 | -0.635 | -0.505 | -0.0137 (inactive)
COc1ccc(C#Cc2ccc3c(c2)[C@]2(C(=O)N3)[C@H](c3ccc(OCCO)cc3)N3[C@H](c4ccccc4)[C@H](c4ccccc4)OC(=O)[C@H]3[C@@H]2C(=O)Nc2nc3ccccc3s2)cc1 | 0.842 | 1.17 | 0.862 | 0.88 | 1.3 | 1.28 | -2.06 | 1.57 | 0.764 | -3.84 (inactive)
O=C1OCC=C[C@H]2OC34C=CCN(CCN5CCOCC5)C(=O)[C@H]3N(CCCCCCO)C(=O)[C@@H]4[C@@H]12 (stereo not given in full) | 3.21 | -0.206 | -0.0142 | -0.469 | 0.277 | -0.131 | 0.582 | 0.659 | -0.0261 | -0.689 (inactive)
CC(C)(C)OC(=O)CC[C@@]1(C(N)=O)N=C(c2ccc(OCCCO)cc2)O[C@@H]1c1ccccc1N=[N+]=[N-] | 1.12 | 0.886 | 1.1 | 1.06 | 1.21 | 1.12 | -0.04 | 0.512 | 0.884 | -10.5 (active)
C=CCC(OC(C)=O)[C@@H]1[C@@H](N(Cc2cc3ccccc3o2)C(=O)c2cccc3ccccc23)c2cc(OCCCO)ccc2N1C(=O)Cc1ccc(OC)cc1 (stereo not given in full) | 0.305 | -0.328 | -0.109 | 0.412 | 1.02 | 0.78 | -0.529 | 0.339 | 0.637 | 0.48 (inactive)
CC(C)N1C(=O)c2ccccc2[C@](C)(C(=O)NC2CC2)[C@@H]1c1ccc(CO)cc1 | 1.58 | 0.875 | -0.118 | 0.803 | 1.12 | 0.507 | 0.378 | 0.0517 | 0.497 | 1.34 (inactive)
